Compound activity deposited in PubChem by National Center for Advancing Translational Sciences (NCATS).
HepG2 viability: HepG2 cytotoxicity, counter-screen for TGF-b inhibitors | HepG2 CAGA-GFP viability, ATP luminescence, 18 h | hit rate 0.76% among 410,000 | Potency, µM (series often up to 46.1 µM), for the others: at the highest dose activity change, negative = cytotoxicity, most hits filed as cytotoxic; note: potency is the fitted concentration of half-maximal effect
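CellTiter-Glo luminescence gave cytotoxicity after 18 hours at 37 degrees C. The cells were HepG2 CAGA-GFP in 1% FBS DMEM, stimulated with 500 pg/mL TGF-beta after compound addition. %Activity was normalised to no-cell wells (complete cell-killing) and DMSO (no toxicity), and curves were fitted and classified.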
TDP1 cell CPT: growth inhibition of DT40 Tdp1-/-;hTDP1 cells with camptothecin (screen for TDP1 inhibitors) | chicken DT40 Tdp1-/-;hTDP1 cells + 20 nM CPT, ATP luminescence, 48 h | Potency, µM (series often up to 46.2 µM), without a hit: at the highest dose activity change, negative = growth inhibition, most hits filed as inhibitors | hit rate 12% among 420,000 | AID 686979; note: potency is the fitted concentration of half-maximal effect; % is set by controls: 0 for no effect and ±100 for the full control effect; nearly all actives have a fitted effect of over 55% in size
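Chicken DT40 Tdp1-/- cells stably complemented with human TDP1 were seeded at 400 cells/well in medium containing 20 nM camptothecin, exposed to pin-transferred compounds, and grown at 37 °C for at least 48 hr. Viability was read as ATP luminescence.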
TDP1 inh: TDP1 (human) enzyme inhibition | AID 485290 | recombinant TDP1, AlphaScreen DNA substrate cleavage | Q9NUW8 | Potency, µM (top dose mostly 130 µM), without a hit: at the highest dose activity change, negative = inhibition, usual class: inhibitors | hit rate 0.28% among 350,000; note: potency is the fitted concentration of half-maximal effect; % is set by controls: 0 for no effect and ±100 for the full control effect; nearly all actives have a fitted effect of over 40% in size
Target sequence (Q9NUW8 whole entry, looked up): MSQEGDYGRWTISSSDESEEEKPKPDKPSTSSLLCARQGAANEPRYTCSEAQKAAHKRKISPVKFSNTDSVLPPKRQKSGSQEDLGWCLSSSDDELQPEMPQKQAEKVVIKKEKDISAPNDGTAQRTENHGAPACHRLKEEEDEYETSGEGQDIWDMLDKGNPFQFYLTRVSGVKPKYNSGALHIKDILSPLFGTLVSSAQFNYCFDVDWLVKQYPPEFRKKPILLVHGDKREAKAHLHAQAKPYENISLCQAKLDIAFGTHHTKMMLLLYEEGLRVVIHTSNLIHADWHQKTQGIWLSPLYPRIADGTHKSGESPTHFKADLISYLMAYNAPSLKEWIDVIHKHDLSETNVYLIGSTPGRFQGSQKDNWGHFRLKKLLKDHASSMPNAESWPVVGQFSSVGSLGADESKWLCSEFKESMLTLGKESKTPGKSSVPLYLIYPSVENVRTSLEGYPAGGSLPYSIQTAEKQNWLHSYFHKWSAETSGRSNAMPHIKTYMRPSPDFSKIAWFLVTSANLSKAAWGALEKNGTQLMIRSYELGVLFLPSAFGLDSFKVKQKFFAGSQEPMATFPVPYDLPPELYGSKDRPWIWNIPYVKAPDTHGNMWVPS
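Recombinant E. coli-expressed Tdp1 (1 nM) preincubated with compound 15 min at RT, then 5'-biotin/3'-phosphotyrosine-FITC DNA substrate (15 nM) added for 5 min. AlphaScreen beads (10 ug/ml) added, 10 min RT; tyrosine-FITC cleavage read as signal loss.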
TGFb SMAD3 inh: TGF-b pathway inhibition; HepG2 CAGA-GFP TGF-b/SMAD3 reporter, GFP fluorescence, 18 h; TGF-beta stimulated, 500 pg/mL final; Potency, µM (doses to about 46.1 µM), without a hit: at the highest dose activity, negative = inhibition, most hits filed as inhibitors; hit rate 1.2% among 410,000; AID 588855; note: potency is the fitted concentration of half-maximal effect; % is set by controls: 0 for no effect and ±100 for the full control effect; nearly all actives have a fitted effect of over 65% in size
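Per well, imaged GFP fluorescence of HEPG2 CAGA-GFP cells gives the signal; cells get compound, then TGF-beta (500 pg/mL final), 18 h at 37 degrees C; %Activity versus -TGF-beta and +DMSO controls.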
IL-1B inflam inh: inflammasome signaling inhibition, IL-1 beta readout | THP-1 LPS/ATP IL-1B secretion, AlphaLISA, 16 h; stronger effect = lower value | hit rate 4.7% among 360,000 | activity change, % at 57.5 µM; in the data active = activity change below about -50%; inconclusive = mostly about -30% to -49%; note: % is set by controls: 0 for no effect and ±100 for the full control effect
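THP-1 cells pretreated 1 hr with compounds (up to 57.5 uM final), then stimulated with LPS (250 ng/mL final) plus ATP (1.25 mM final); secreted IL-1B measured by AlphaLISA after 16 hr, decreased signal indicating inhibition.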
TDP1 cell noCPT: qHTS for Inhibitors of human tyrosyl-DNA phosphodiesterase 1 (TDP1): qHTS in cells in absence of CPT; AID 686978, 2013; Potency, µM (doses to about 46.2 µM), for the others: at the highest dose activity change, negative = growth inhibition, actives largely listed as inhibitors; hit rate 15% among 420,000; DT40 Tdp1-/- hTDP1 cells, no CPT, ATP luminescence, 48 h; note: potency is the fitted concentration of half-maximal effect; % is set by controls: 0 for no effect and ±100 for the full control effect; nearly all actives have a fitted effect of over 55% in size
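Compound effects on proliferation are scored in DT40 Tdp1-/-;hTDP1 cells in the absence of CPT. ATP levels (CellTiter-Glo luminescence) are recorded after a ≥48 hr, 37 °C incubation.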
Numbers without * were called inactive; ? = inconclusive; nt = no result shown; [ ] = remark or other dose. A selection: hits, their analogues and other compounds. The true share with any hit is near 19%. Unless noted, calls come from the whole dose curve; as a rule, active = well fitted curve in the direction sought with a large enough effect; inconclusive = small, poorly fitted or top-dose-only effect, or another doubt; inactive = no such curve, though single readings can be large; an effect the other way counts as inactive or inconclusive.

SMILES	HepG2 viability	TDP1 cell CPT	TDP1 inh	TGFb SMAD3 inh	IL-1B inflam inh	TDP1 cell noCPT
CCOC(=O)C1CCN(c2cc3c(cc2NC(=O)c2ccccc2F)n(C)c(=O)n3C)CC1	-4.9%	-24.4%	-19.8%	9.2%	55.5	-14.8%
Cc1ccc(S(=O)(=O)N(C)CC(=O)NCC(=O)Nc2ccc(F)c(F)c2F)cc1	6.1%	-18.9%	-0.2%	-5.8%	4.2	?
CCCCNC(=S)N=Nc1c(O)n(Cc2ccccc2)c2ccccc12	2.6%	16.4µM*	11.0%	18.0%	-26.6	2.59µM*
O=C1c2ccccc2C(=O)N1c1cccc2ccncc12	nt	nt	1.6%	nt	nt	nt
Cc1cc(/C=C(\C#N)C(=O)O)c(C)n1CC1CCCO1 (centres undefined)	17.1%	?	4.2%	1.3%	-13.9	20.6µM*
Cc1ccc(S(=O)(=O)N2C[C@H]3n4c(=O)ccc(=O)n4C[C@H](OC(=O)NC4CC4)[C@@]3(O)C2)cc1	-5.7%	-12.6%	nt	1.2%	17.0	-12.1%
N#Cc1cc(C(=O)c2cc(Br)ccc2O)cn(Cc2ccccc2)c1=O	-10.8%	?	3.7%	-20.4%	?	20.6µM*
Cc1[nH]c2ccccc2c1C(=O)COC(=O)c1nccnc1N	5.5%	-3.4%	0.3%	12.6%	-29.5	8.6%
N=C1C(c2nc(-c3ccc(Cl)cc3)cs2)=C(O)CN1CCCN1CCOCC1	-43.1%	25.9µM*	2.1%	-5.4%	?	25.9µM*
O=C(Nc1ccc(NC(=O)c2cc3ccccc3o2)cc1)c1ccccc1	12.5%	-26.8%	-4.0%[12.3 µM]	-0.7%	nt	-24.9%
CCOC(=O)c1sc(Nc2nc(OC)cc(OC)n2)nc1C	0.8%	?	nt	-0.7%	52.9	20.6µM*
CCCCCC1=C2CNC(C)(C(=O)OC)C=C2C(C)C1=O (centres undefined)	nt	nt	1.5%	nt	nt	nt
Cc1ccc(NC(=O)c2cc3ccccc3o2)cc1S(=O)(=O)N(C)C	-11.2%	29.1µM*	-2.3%	6.3%	-11.4	?
COc1cc(/C=N/Nc2nncn2N)ccc1OCc1c(C)no[n+]1[O-]	10µM*	?	0.0%	7.08µM*	22.6	-29.6%
Cc1c(CCC(=O)NCCc2ccccc2)c(=O)oc2c(C)c(O)ccc12	-2.5%	-6.9%	-3.7%	7.8%	nt	-2.4%
Cc1ccc(S(=O)(=O)Nc2ccc(C(=O)NCCCN3CCOCC3)cc2)cc1[N+](=O)[O-]	-6.1%	5.4%	1.0%	-3.8%	4.1	-9.7%
Cc1cc(O)c2c(c1O)C(=O)C(O)=C(O)C2=O	nt	7.7%[9.04 µM]	-12.5%	nt	nt	-20.4%[9.04 µM]
CCCCCCSc1nnc(-c2cnn(-c3ccccc3)c2-n2cccc2)n1C	-99.8%	?	4.7%	?	-15.7	20.6µM*
NCCCC[C@H]1CN=C(N)N1CC1CCCCC1	3.7%	-13.8%	nt	-1.0%	-0.7	-2.9%
COc1ccc(CCNC(=O)c2cc3c(=O)n4cccc(C)c4nc3n(CC3CCCO3)c2=N)cc1 (centres undefined)	-3.6%	3.26µM*	2.2%	5.2%	-11.3	10.3µM*
COc1ccc([C@H]2CC(=O)C=C(c3ccc(-c4ccccc4)c(F)c3)C2)cc1	1.0%	-16.0%	1.8%	8.2%	5.5	-3.1%
O=C(c1ccc2[nH]ccc2c1)N1CCOc2ccc(CN3CCN(c4ccccn4)CC3)cc2C1	nt	-4.0%[9.04 µM]	nt	nt	nt	?
CCc1ccc(N2C=C(C(=O)OC)C(c3ccccc3F)C(C#N)=C2N)cc1 (centres undefined)	nt	?	nt	nt	-20.6	23.1µM*
